According to ChEMBL document CHEMBL3988442, “University of Dundee, Small-Polar-MMV Screening Library” (2021):
For some assays here: Measured potencies and affinities stand elsewhere.

How the values were obtained:
Parameters in all cases: scale not given: direction of the effect not stated beside the values
[1] = biological target: Protein translocase subunit SecA (Escherichia coli (strain K12)) (UniProt P10408); experiment: Assay to Identify E. coli SecA ATPase Inhibitors; format: functional; details: 30 µM
[2] = biological target: T1, Ubiquitin-activating enzyme e1, putative (Leishmania donovani (strain BPK282A1)) (UniProt E9BSI1); experiment: Leishmania donovani Ubiquitin Activating Enzyme (LdE1); format: functional; details: 30 µM
T1 sequence (whole entry): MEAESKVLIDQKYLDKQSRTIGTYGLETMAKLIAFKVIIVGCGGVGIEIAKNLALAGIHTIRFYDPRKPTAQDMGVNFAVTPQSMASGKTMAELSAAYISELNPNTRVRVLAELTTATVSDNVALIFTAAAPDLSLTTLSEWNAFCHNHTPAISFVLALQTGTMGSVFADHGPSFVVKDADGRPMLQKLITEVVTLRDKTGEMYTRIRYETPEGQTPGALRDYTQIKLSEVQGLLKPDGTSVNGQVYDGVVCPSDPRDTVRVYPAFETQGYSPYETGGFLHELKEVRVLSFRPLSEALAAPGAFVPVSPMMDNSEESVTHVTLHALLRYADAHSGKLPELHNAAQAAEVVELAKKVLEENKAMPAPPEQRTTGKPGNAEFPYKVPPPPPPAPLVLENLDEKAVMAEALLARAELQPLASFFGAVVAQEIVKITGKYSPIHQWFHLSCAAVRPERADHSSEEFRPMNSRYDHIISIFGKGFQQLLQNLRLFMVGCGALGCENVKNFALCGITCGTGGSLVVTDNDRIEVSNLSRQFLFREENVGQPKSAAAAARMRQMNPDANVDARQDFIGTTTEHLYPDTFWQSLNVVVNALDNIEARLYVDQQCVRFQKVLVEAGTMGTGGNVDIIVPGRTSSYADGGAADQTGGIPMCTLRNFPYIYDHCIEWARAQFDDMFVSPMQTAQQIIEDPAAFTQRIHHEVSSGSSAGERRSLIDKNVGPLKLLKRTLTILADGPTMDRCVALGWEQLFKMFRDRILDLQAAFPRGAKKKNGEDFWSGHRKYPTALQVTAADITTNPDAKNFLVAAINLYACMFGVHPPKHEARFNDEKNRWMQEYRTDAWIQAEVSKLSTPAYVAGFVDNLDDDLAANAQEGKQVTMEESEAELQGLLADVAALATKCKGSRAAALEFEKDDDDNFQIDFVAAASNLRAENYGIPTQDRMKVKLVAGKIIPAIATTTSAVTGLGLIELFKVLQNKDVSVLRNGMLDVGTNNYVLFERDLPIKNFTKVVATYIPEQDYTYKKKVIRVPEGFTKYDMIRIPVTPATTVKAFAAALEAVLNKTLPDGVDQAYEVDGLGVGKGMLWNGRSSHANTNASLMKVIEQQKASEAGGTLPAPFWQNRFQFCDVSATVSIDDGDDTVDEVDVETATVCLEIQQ

[3] = biological target: AMP-activated protein kinase, AMPK (Homo sapiens) (UniProt P54646+O43741+P54619+Q9UGJ0+Q9Y478+Q13131+Q9UGI9); experiment: AMP-dependent Kinase enzyme assay. An in vitro enzyme assay that detects ADP turnover that is directly proportional to AMPK activity. This uses naive AMPK that is activated during the assay with MK-8722; format: functional; details: 30 µM
[4] = biological target: Sialic acid-binding Ig-like lectin 9 (Homo sapiens) (UniProt Q9Y336); experiment: Hs-Siglec9 ALPHAscreen SOP 20170721; details: 10 µM
[5] = test system: Trypanosoma cruzi; experiment: Trypanosoma cruzi phosphomannomutase and mannose-1-phosphate guanylyltransferase assay; format: functional; details: 10 µM
[6] = biological target: T2, Arginase-2, mitochondrial (Homo sapiens) (UniProt P78540); experiment: in vitro enzyme assay to detect the production of urea directly proportional to the activity of Arginase II; format: functional; details: 33.3 µM; note: in the data most compounds retested in dose-response had high values
T2 sequence (whole entry): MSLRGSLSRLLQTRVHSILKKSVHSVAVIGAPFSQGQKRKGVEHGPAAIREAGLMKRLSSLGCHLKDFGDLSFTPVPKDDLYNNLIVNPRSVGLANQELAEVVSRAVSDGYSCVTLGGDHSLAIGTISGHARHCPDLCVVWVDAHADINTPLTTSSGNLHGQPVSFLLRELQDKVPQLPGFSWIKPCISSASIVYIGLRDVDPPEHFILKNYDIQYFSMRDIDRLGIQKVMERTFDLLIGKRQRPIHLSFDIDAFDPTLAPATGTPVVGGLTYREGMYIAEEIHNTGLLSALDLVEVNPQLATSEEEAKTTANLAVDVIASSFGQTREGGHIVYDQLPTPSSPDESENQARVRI

[7] = biological target: T3, Proteasome subunit beta (Trypanosoma cruzi) (UniProt O96673); experiment: Trypanosoma cruzi proteasome chymotrypsin-like activity (TcProtChymo) assay.; note: in the data most compounds retested in dose-response had high values; format: functional; details: 9.37 µM
T3 sequence (whole entry): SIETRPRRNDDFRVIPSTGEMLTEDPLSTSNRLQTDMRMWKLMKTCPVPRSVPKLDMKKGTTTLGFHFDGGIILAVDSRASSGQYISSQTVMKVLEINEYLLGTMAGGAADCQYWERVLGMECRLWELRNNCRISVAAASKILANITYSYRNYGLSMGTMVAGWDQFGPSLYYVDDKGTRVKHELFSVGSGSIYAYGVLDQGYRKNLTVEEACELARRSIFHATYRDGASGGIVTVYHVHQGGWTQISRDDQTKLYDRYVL

[8] = organism: Homo sapiens; experiment: To identify inhibition of the IFN signalling (Jak-Stat) pathway via expression of an eGFP reporter gene under the control of an IFN-stimulated response element (ISRE) containing MxA promoter.; format: functional; details: 30 µM
[9] = biological target: T4, Tyrosyl-tRNA synthetase, putative (Trypanosoma cruzi (strain CL Brener)) (UniProt Q4DSP6); experiment: Trypanosoma cruzi tyrosyl tRNA synthetase (TcYRS) _High Tyrosine SOP; format: functional; details: 30 µM; note: in the data most compounds retested in dose-response had high values
T4 sequence (whole entry): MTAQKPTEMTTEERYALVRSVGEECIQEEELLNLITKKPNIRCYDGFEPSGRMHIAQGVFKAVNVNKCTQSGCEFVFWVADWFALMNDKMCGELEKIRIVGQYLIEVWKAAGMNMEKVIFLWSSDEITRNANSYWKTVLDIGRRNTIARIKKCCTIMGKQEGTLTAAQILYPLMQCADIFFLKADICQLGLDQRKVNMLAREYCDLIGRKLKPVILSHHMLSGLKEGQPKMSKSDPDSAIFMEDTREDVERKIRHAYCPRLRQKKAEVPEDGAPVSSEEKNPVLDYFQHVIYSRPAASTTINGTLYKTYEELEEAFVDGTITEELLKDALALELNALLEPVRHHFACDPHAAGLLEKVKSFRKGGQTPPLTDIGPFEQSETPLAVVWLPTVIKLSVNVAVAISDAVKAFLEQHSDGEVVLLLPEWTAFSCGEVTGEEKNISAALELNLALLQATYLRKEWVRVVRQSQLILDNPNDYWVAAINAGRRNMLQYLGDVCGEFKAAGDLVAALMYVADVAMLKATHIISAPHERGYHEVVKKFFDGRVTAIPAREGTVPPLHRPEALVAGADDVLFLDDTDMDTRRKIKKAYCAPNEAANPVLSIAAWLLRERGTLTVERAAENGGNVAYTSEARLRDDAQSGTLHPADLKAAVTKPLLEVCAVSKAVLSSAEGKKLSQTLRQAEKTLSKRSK

[10] = biological target: T4, Tyrosyl-tRNA synthetase, putative (Trypanosoma cruzi (strain CL Brener)); experiment: Trypanosoma cruzi tyrosyl tRNA synthetase (TcYRS) SOP; format: functional; details: 30 µM
[11] = biological target: Chromo domain-containing protein 1 (Saccharomyces cerevisiae (strain ATCC 204508 / S288c) (Baker's yeast)) (UniProt P32657); experiment: ScCHD-1 Enzyme Inhibition Assay; format: functional; details: 30 µM; note: in the data most compounds retested in dose-response had high values
Sequence of Chromo domain-containing protein 1 (Saccharomyces cerevisiae (strain ATCC 204508 / S288c) (Baker's yeast)) (P32657 whole entry, the tested form may be a part): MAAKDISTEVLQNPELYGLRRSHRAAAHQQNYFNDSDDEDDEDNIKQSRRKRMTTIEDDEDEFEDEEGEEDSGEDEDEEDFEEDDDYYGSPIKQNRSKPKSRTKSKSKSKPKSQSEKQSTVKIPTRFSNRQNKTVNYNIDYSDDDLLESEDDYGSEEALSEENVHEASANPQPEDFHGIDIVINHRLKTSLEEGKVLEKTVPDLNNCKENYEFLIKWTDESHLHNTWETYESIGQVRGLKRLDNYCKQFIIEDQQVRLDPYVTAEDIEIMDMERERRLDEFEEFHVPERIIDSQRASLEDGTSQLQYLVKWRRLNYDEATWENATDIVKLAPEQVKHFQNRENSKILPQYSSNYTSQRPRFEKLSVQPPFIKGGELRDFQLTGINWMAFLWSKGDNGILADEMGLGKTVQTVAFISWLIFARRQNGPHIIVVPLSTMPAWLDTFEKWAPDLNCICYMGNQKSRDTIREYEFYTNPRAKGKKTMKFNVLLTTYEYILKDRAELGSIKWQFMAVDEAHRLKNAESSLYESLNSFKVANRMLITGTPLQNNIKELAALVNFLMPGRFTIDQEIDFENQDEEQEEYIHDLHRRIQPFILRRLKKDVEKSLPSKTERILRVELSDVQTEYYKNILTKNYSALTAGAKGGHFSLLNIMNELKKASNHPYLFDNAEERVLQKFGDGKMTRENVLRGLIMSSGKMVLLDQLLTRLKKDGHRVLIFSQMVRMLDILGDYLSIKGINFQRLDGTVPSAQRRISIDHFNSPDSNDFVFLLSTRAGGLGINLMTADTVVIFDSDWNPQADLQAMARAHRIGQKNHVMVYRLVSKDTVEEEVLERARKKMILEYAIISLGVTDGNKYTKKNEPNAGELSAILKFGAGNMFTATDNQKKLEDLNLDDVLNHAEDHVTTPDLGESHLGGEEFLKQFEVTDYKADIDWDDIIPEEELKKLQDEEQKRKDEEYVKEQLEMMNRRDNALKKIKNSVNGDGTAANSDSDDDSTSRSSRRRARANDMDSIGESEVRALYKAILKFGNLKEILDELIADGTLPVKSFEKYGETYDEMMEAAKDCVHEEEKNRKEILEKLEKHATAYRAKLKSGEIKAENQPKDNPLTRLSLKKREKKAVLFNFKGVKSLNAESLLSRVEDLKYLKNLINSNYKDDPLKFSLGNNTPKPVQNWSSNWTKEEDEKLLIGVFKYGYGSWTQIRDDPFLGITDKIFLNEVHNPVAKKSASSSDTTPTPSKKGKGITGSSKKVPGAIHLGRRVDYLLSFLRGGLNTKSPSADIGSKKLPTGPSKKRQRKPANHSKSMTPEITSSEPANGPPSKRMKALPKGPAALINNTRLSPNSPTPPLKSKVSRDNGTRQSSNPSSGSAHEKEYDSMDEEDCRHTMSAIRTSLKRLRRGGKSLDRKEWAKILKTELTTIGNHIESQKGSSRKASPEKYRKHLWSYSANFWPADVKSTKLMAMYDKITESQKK

Sequence of Sialic acid-binding Ig-like lectin 9 (Homo sapiens) (Q9Y336 whole entry): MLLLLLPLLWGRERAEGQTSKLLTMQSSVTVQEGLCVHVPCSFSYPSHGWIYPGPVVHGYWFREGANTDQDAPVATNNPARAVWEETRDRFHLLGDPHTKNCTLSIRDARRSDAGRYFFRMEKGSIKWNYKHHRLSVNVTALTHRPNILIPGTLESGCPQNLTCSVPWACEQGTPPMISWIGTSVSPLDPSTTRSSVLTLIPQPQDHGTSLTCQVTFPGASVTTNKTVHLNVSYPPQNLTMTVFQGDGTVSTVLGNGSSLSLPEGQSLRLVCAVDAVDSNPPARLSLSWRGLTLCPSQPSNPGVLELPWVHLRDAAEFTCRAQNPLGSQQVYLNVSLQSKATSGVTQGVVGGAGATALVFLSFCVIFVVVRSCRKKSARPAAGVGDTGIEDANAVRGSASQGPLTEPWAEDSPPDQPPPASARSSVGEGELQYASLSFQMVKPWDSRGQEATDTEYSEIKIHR
Sequence of Protein translocase subunit SecA (Escherichia coli (strain K12)) (P10408 whole entry): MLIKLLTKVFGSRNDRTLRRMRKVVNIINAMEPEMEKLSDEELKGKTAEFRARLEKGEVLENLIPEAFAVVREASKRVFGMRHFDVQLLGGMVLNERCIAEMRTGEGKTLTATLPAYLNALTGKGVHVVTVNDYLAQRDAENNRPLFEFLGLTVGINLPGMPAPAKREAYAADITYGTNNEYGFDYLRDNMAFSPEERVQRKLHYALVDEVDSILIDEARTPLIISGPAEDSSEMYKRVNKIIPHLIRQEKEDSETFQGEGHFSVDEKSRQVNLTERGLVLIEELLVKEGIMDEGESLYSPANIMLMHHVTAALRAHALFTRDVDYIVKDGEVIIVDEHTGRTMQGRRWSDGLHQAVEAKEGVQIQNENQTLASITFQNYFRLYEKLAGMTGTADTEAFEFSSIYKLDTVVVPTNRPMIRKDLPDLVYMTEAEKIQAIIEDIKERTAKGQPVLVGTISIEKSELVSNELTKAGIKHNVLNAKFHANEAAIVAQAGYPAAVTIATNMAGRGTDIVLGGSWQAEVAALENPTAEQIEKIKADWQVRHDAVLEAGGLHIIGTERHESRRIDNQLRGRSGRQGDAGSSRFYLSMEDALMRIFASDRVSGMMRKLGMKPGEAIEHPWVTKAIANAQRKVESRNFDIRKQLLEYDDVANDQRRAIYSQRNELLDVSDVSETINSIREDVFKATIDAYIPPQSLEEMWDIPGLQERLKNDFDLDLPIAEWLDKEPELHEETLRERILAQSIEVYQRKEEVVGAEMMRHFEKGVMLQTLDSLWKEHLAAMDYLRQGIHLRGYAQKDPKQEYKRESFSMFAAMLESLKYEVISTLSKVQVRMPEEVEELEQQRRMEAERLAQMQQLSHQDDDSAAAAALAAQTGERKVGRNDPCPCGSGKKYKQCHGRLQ

SMILES | Percent Effect [1] [%] | Percent Effect [2] [%] | Percent Effect [3] [%] | Percent Effect [4] [%] | Percent Effect [5] [%] | Percent Effect [6] [%] | Percent Effect [7] [%] | Percent Effect [8] [%] | Percent Effect [9] [%] | Percent Effect [10] [%] | Percent Effect [11] [%]
CCc1nc(CC(=O)N2CCn3c(nnc3C(F)(F)F)C2)cs1 | -2.58 | 0 | 6.61 | 5.79 | 0.564 | 4.98 | 3.17 | -25.8 | -0.49 | 0 | -6.79
CS(=O)(=O)CCSc1cccc(C#N)c1 | -3.18 | -4.17 | -4.21 | -5.6 | -0.291 | -0.442 | 7.72 | 7.41 | -1.05 | 0 | -0.524
CCN1CCC(NC(=O)CN2CCCCC2Cn2cc(C)cn2)CC1 (configuration not stated) | 3.6 | 21.5 | 4.67 | -0.101 | -4.21 | -11.4 | 15.3 | 14.9 | 1.04 | -22.8 | -23.6
O=C(c1cccc(=O)[nH]1)N(Cc1ccsc1)CC1CCCO1 (configuration not stated) | -0.641 | 10.8 | -7.24 | 6.17 | -0.386 | 2.86 | 12.8 | 11.3 | 7.94 | 17.1 | -1.82
O=C(NCc1ccc(-c2ccn[nH]2)cc1)N1CCC(N2CCCC2)C1 (configuration not stated) | -6.43 | 2.63 | -5.77 | 6.24 | 1.59 | -5.4 | 4.65 | 5.01 | 10.3 | 18.5 | 1.9
Cc1noc(C)c1CN1CC2(CCN(C(=O)c3c[nH]cn3)C2)CC1=O (configuration not stated) | -0.0681 | 13.3 | -2.8 | 13.2 | -3.48 | -49.3 | 17.8 | -2.42 | 2.08 | 17.5 | -4.57
COc1cccc([C@@H]2CN(C(=O)c3ccc(C)cc3O)C[C@H]2C(=O)O)c1 | -3.46 | 21.6 | -1.7 | 25.8 | 4.59 | 40.9 | 15.9 | 1.8 | 3.23 | 18.5 | -5.84
CCN(CC)C(=O)Cn1ccc2cc(NC(=O)C3CC3)ccc21 | -5.06 | 15.8 | -9.59 | 7.96 | 6.39 | -3.06 | 14.9 | 4.68 | 5.39 | 21.9 | -12.7
CCn1nc(C)c(CNC(=O)c2cn(CCC3CCCCN3)nn2)c1C (configuration not stated) | -5.31 | 2.67 | 0.29 | 4.73 | 1.27 | 5.21 | 9.77 | -25.2 | 7.1 | 16.1 | -5.55
CCCNC(=O)c1c(-n2cnnn2)sc2c1CCC2 | -1.2 | 7.89 | 4.3 | 2.22 | -9.45 | 3.55 | 9.3 | 2.78 | 5.32 | 0 | -5.31
Cc1nc(-c2ccccc2)n(CC(=O)N(C(C)C)C(C)C)n1 | -0.812 | 18.9 | -12.1 | 5.09 | 3.68 | -9.62 | 15.3 | 14.6 | 9.36 | 23.5 | -8.42
O=C(NC1(c2cccc(F)c2)CCOCC1)c1ccoc1 | -5.15 | 5.2 | -0.889 | 5.11 | 2.46 | -6.9 | 1.33 | -3.68 | 2.15 | 8.64 | -3.25
CN1C(=O)C[C@@H]2[C@@H]1CCN2S(=O)(=O)Cc1ccccc1 | 2.57 | 2.74 | 4.04 | 13.8 | -0.595 | 2 | 2.83 | 1.27 | 3.12 | 3.7 | 6.94
CS(=O)(=O)c1ccc(OCCNCc2cccc(F)c2)cc1 | -6.14 | 0 | 1.51 | 6.7 | 3.57 | -0.798 | 4.02 | 3.81 | 8.33 | 13.6 | 3.19
CC(C)S(=O)(=O)NCC1CCCN(C(=O)c2cccnc2)C1 (configuration not stated) | -1.12 | 11 | -1.03 | -2.93 | -3.53 | 0.455 | 21.3 | 15 | 3.23 | 10 | -3.28
Cn1cc(Cl)cc1C(=O)N1CCN(Cc2ccsc2)CC1 | -0.357 | 5.26 | 5.58 | -5.04 | 4.13 | 0.766 | -1.67 | -2.56 | 2.45 | 4.88 | -0.287
CCOc1ccc(Cl)c(C(=O)N2CCN(CCO)CC2)n1 | -5.67 | 10.4 | -0.195 | 9 | -3 | 0.356 | 4.05 | 5.42 | 4.85 | 9.76 | -4.45
COc1ncccc1C(=O)NCC1Cc2ccccc2O1 (configuration not stated) | -0.887 | 5.48 | 2.87 | 0.0975 | -1.76 | 1.36 | 21.3 | -1.66 | 4.3 | 12.5 | -7.46
CN(C)C(=O)N1C[C@@H]2CC[C@H](C1)N(Cc1ccc3nsnc3c1)C2 | -2.91 | -1.39 | -8.41 | -5.35 | -2.04 | 4.42 | 13.2 | -11.8 | 0 | 2.56 | -0.102
COc1ccccc1CNC(=O)Cn1ncc2c1c(C)nn2C | -2.51 | 6.67 | 1.32 | 6.52 | -7.86 | -15 | 12.8 | -0.504 | 5.29 | 7.69 | -9.43
N#Cc1ccc(CN2CCN(C(=O)c3cc(C4CC4)[nH]n3)CC2)cc1 | -4.3 | 21.6 | -5.26 | 14.7 | 4.74 | -3.51 | 5.21 | 23.8 | 7.92 | 18.3 | -4.6
CC(C)n1cc(S(=O)(=O)N2CCCCC2)cn1 | -5.5 | 14.7 | -5.08 | 14.1 | 0.393 | -2.29 | 15.7 | 2.73 | 6.35 | 15.4 | -8.47
